Most compounds without a hit are left out; they make up all but 21% or so of the library.
TDP1 cell CPT – qHTS for Inhibitors of human tyrosyl-DNA phosphodiesterase 1 (TDP1): qHTS in cells in presence of CPT | chicken DT40 Tdp1-/-;hTDP1 cells + 20 nM CPT, ATP luminescence, 48 h | Potency, µM (titrated, usually from 46.2 µM), actives largely listed as inhibitors | 12% of 420,000 active; further: nearly all actives have a fitted effect of over 55% in size
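Chicken DT40 Tdp1-/- cells complemented with human TDP1, 400 cells/well, exposed to compounds plus 20 nM camptothecin for at least 48 h at 37 C; viability read as ATP content by CellTiter-Glo luminescence.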
IL1B secr inh – qHTS for Inhibitors of Inflammasome Signaling: IL-1-beta AlphaLISA Primary Screen; THP-1 LPS/ATP IL-1B secretion, AlphaLISA, 16 h; stronger effect = lower value; activity change, % at 57.5 µM; 4.7% of 360,000 active; in the data active means activity change below about -50%; inconclusive means mostly about -30% to -49%
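THP-1 cells pretreated 1 hr with compounds (up to 57.5 uM final), then stimulated with LPS (250 ng/mL final) plus ATP (1.25 mM final); secreted IL-1B measured by AlphaLISA after 16 hr, decreased signal indicating inhibition.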
TDP1 cell noCPT – qHTS for Inhibitors of human tyrosyl-DNA phosphodiesterase 1 (TDP1): qHTS in cells in absence of CPT. Potency, µM (doses to about 46.2 µM), actives largely listed as inhibitors. 15% of 420,000 active. DT40 Tdp1-/- hTDP1 cells, no CPT, ATP luminescence, 48 h; further: nearly all actives have a fitted effect of over 55% in size
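Luminescent ATP content (CellTiter-Glo) served as the growth readout. Knockout chicken DT40 cells expressing human TDP1 were exposed to compounds without camptothecin for a minimum 48 hr at 37 °C.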
DRD3 agonist – qHTS of D3 Dopamine Receptor Agonist: qHTS; D(3) dopamine receptor (Homo sapiens), P35462; D3R DiscoveRx beta-arrestin cells, luminescence, 90 min; max activation, %; 0.58% of 410,000 active; AID 652048, 2013; in the data active means max activation above about 30%
Target sequence (P35462 whole entry, looked up): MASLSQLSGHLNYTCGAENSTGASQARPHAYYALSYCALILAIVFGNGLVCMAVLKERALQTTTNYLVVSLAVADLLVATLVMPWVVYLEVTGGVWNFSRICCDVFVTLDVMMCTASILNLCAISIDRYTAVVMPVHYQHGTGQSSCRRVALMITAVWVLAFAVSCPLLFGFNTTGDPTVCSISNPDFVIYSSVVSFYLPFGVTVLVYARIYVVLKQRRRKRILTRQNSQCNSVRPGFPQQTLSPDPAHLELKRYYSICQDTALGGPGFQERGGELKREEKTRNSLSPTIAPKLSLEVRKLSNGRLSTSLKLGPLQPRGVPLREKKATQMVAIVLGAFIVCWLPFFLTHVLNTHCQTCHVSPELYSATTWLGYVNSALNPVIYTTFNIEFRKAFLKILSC
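Agonist-mode cell screen: cells plated at 1500/well and incubated overnight at 37 °C, then exposed to library compounds for 90 min at 37 °C. Detection reagent was added for 30–60 min at room temperature, and luminescence was read.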
D3 antag – qHTS of D3 Dopamine Receptor Antagonist: qHTS. D(3) dopamine receptor (Homo sapiens), P35462. D3R cells, DiscoveRx beta-arrestin luminescence, antagonist mode; stronger effect = lower value. max response, negative = inhibition, %. 2.5% of 360,000 active. AID 652054, 2013; in the data active means max response below about -50%; inconclusive means no clear call, values can overlap the other calls
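Cells plated overnight at 1500 cells/well, then exposed to library compounds with dopamine controls for 90 minutes at 37 degrees C. DiscoveRx reagent added for 30–60 minutes at room temperature; luminescence read, quantitative HTS format.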
ClpP mod – qHTS Assay for Activators of ClpP; AID 651965, 2013; Potency, µM (series often up to 57.5 µM); ATP-dependent Clp protease proteolytic subunit (Bacillus subtilis (strain 168)), P80244; 1.9% of 340,000 active; purified B. subtilis ClpP, FRET peptide cleavage, 20 min; active means well fitted falling curve with a large enough effect; inconclusive means small, poorly fitted or top-dose-only effect; inactive means no such curve, though single readings can be large or run the other way; further: the source files actives as falling curves though it sought activators and does not explain the sign; nearly all actives have a fitted effect of over 65% in size
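Purified B. subtilis ClpP, 10 microg/mL final in Tris/HCl pH8 with KCl, BSA, glycerol and Tween-20, cleaved an Abz/nitrotyrosine-quenched decapeptide. Fluorescence (ex 320, em 430) was read at 0 and 20 min at room temperature. Delta was normalized to 5.8 microM ADEP and DMSO/no-enzyme controls.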
Each line names hits and unclear results; the compound was inactive in the other large screens. Unless noted, the call rests on the fitted dose curve; in most records, active means well fitted inhibition curve with a large enough effect; inconclusive means small, poorly fitted or top-dose-only effect; inactive means flat fitted curve, though single readings scatter.

CCSc1nnc(NC(=O)NC(CC)(C(F)(F)F)C(F)(F)F)s1	TDP1 cell CPT inconclusive, IL1B secr inh inconclusive, TDP1 cell noCPT 14.6µM
CN(c1ccc(C(=O)NCc2ccccn2)cc1)S(=O)(=O)c1ccc(Cl)cc1	none
O=C(NCC1OCCc2ccccc21)c1ccc(NC(=O)c2ccccc2Cl)cc1 (stereo not drawn)	IL1B secr inh -73.4, TDP1 cell noCPT inconclusive
C[C@H](NC(=O)OC(C)(C)C)c1nnc(SCC(=O)c2ccc(Cl)cc2)o1	TDP1 cell CPT 16µM, TDP1 cell noCPT 21µM
COc1ccc(CC(N)c2csc(Nc3ccccn3)n2)cc1 (stereo not drawn)	TDP1 cell CPT 23µM, IL1B secr inh -50, TDP1 cell noCPT 26µM, D3 antag inconclusive
CCOC(=O)c1ccc(NS(=O)(=O)c2ccc3c(c2)oc(=O)n3C)cc1	TDP1 cell CPT 3.7µM, TDP1 cell noCPT inconclusive
Cc1nc2c(C)cccc2cc1C(=O)N/N=C/c1ccc(N(C)C)cc1	TDP1 cell CPT 5.8µM, TDP1 cell noCPT 12µM
COc1cc2[nH]cc(C(=O)NCc3ccccc3)c(=O)c2cc1OC	TDP1 cell CPT inconclusive, TDP1 cell noCPT 26µM
COC(=O)c1ccc(NS(=O)(=O)c2ccc3c(c2)n(C)c(=O)n3C)cc1	TDP1 cell noCPT inconclusive
CCc1nc2c(OCc3ccc(OC)cc3)cccn2c1N(C)C(=O)c1ccncc1	none
Fc1ccc(COc2ccc(C(=S)N3CCCC3)cc2)cc1	TDP1 cell noCPT inconclusive
COS(C)(=O)=O	none (no result: IL1B secr inh, DRD3 agonist, D3 antag, ClpP mod)
CC(=O)c1cccc(S(=O)(=O)N2CCN(c3nc(-c4cccs4)nc4ccccc34)CC2)c1	TDP1 cell CPT inconclusive, TDP1 cell noCPT inconclusive (no result: IL1B secr inh, DRD3 agonist, D3 antag)
COc1ccc(NC(=O)c2ccc3c(=O)n4nc(Nc5ccccc5C)sc4nc3c2)cc1Cl	TDP1 cell CPT 7.3µM, TDP1 cell noCPT 5.8µM (no result: IL1B secr inh, D3 antag)
COCCNC(=S)Nc1ccccn1	none
COc1cc(C2CC(=O)c3c([nH]c(C(=O)OC4CCCCC4)c3C)C2)cc(OC)c1OC (stereo not drawn)	TDP1 cell CPT 1.8µM, TDP1 cell noCPT 2.1µM (no result: IL1B secr inh, D3 antag)
Cc1nn(-c2ccccc2)c(OC(=O)C(C)(C)C)c1Sc1ccccc1	none (no result: IL1B secr inh, D3 antag)
CCOC(=O)c1ccc(NC(=O)C2CCCN(S(=O)(=O)c3ccc(F)cc3)C2)cc1 (stereo not drawn)	TDP1 cell CPT inconclusive, IL1B secr inh -64, TDP1 cell noCPT 23µM
CC(C)(C)C(=O)N1CCN(c2ccnc3cc(Cl)ccc23)CC1	TDP1 cell CPT inconclusive, TDP1 cell noCPT inconclusive
COc1ccc(CCNC(=O)c2cc(-c3ccco3)on2)cc1OC	TDP1 cell CPT 10µM, IL1B secr inh inconclusive, TDP1 cell noCPT 16µM (no result: ClpP mod)
COc1ccc(NC(=O)CSc2nc(-c3ccc(F)cc3)c3cccc(C)c3n2)cc1	TDP1 cell CPT inconclusive, TDP1 cell noCPT inconclusive (no result: IL1B secr inh, D3 antag)
Cc1cccc(NC(=O)N2CCC(CN3CCCCCC3)CC2)c1C	TDP1 cell CPT inconclusive, TDP1 cell noCPT inconclusive (no result: IL1B secr inh, D3 antag)
NC(=O)COC(=O)[C@H](Cc1c[nH]c2ccccc12)NC(=O)c1ccc(F)cc1	none (no result: ClpP mod)
CN(C)CCCC1(c2ccc(F)cc2)OCc2cc(C#N)ccc21 (stereo not drawn)	TDP1 cell noCPT inconclusive, D3 antag -59

Compound activity: PubChem, National Center for Advancing Translational Sciences (NCATS)
